# Compound activity as filed in PubChem.
# In the library only some 7.3% were active in any assay of this set; here they are far more common.
# HCV inh = qHTS Assay for Inhibitors of Hepatitis C Virus (HCV). Potency, µM (titrated, usually from 41.8 µM), for the others: at the top dose activity change, negative = inhibition, hits mostly inhibitors. Huh7.5.1 HCVcc-Cre infection, luciferase reporter, 44 h. 340,000 tested, 3.4% active; active = well fitted inhibition curve with a large enough effect; inconclusive = small, poorly fitted or top-dose-only effect, or another doubt; inactive = no such curve, though single readings can be large or run the other way; also: potency is read from the fitted curve at half-maximal effect
#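 Infectious HCVcc-Cre (~0.5 moi) was added to cells just after compound, with cells seeded 4 h earlier at 1,000 per well. Luciferase activity after 44 h culture reported infection; substrate was incubated 15 min at room temperature before reading.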
# Vaccinia Venus = qHTS for Stage-Specific Inhibitors of Vaccinia Orthopoxvirus: Venus Reporter Primary qHTS | Potency, µM (top dose mostly 36.5 µM), without a hit: at the highest dose activity change, negative = inhibition, usual class: inhibitors | Vaccinia virus Venus reporter expression, fluorescence | AID 720580, 2013 | 330,000 tested, 0.46% active; calls by dose curve; tested in A549 cells; also: potency is read from the fitted curve at half-maximal effect; nearly all actives have a fitted effect of over 30% in size
# FMDV antiviral = High Throughput Screening for Foot and Mouth Disease Virus Antivirals; FMDV antiviral cell-based qHTS; Potency, µM (titrated, usually from 57.9 µM), for inactives: at the top dose activity change, negative = inhibition, most hits filed as inhibitors; 410,000 tested, 1.2% active; calls by dose curve; tested in HEK293T cells; also: read-out not given here; potency is read from the fitted curve at half-maximal effect; nearly all actives have a fitted effect of over 45% in size
# HCMV inh = qHTS Assay for inhibitors of the human cytomegalovirus (HCMV) | AID 1259415, 2018 | activity change, negative = inhibition, % at 57.5 µM | HFF cells, HCMV-luciferase reporter, 72 h; active compounds read low | 410,000 tested, 4.5% active; in the data active = activity change below about -60%; inconclusive = no clear call, values can overlap the other calls; inactive = above about -39%
#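 Screen run at 2 compound doses on HFFs infected with reporter HCMV, MOI 1 PFU/cell. Luciferase activity from cell lysates at 72 h post infection gave inhibition relative to buffer-only and Salinomycin wells.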
# Vaccinia mCherry = qHTS for Stage-Specific Inhibitors of Vaccinia Orthopoxvirus: mCherry Reporter Primary qHTS | Vaccinia virus mCherry reporter infection, fluorescence | Potency, µM (titrated, usually from 36.5 µM), without a hit: at the highest dose activity change, negative = inhibition, hits mostly inhibitors | 310,000 tested, 0.63% active; calls by dose curve; tested in A549 cells; also: potency is read from the fitted curve at half-maximal effect; nearly all actives have a fitted effect of over 35% in size
# Numbers without * were called inactive; i = inactive; u = inconclusive; x = not tested or not shown; [ ] = dose if it differs, or a comment. % is scaled to controls: 0 for no effect and ±100 for the full control effect.
SMILES,HCV inh,Vaccinia Venus,FMDV antiviral,HCMV inh,Vaccinia mCherry
C[C@H]1CNC(=O)c2c(C(=O)Nc3ccc(CNC(=O)OC(C)(C)C)cc3)ncn21,x,u,28µM*,u,u
Cc1ccc(C(=O)COC(=O)C(CC(C)C)NC(=O)C2CCC(C)CC2)cc1 (configuration not stated),x,-5%,-10%,10,-4%
C=CCSC(=C(C#N)C#N)c1cc2c([nH]1)CCCC2,13µM*,1%,11µM*,-20,x
CCc1ccc(/C=c2\s/c(=C\C(=O)C(C)(C)C)[nH]c2=O)cc1,u,-25%,-22%,19,x
Cc1ccc(S(=O)(=O)N2CCN(c3nc(C(C)C)c4c(c3C#N)CC(C)(C)OC4)CC2)cc1,7.1µM*,x,-9%,u,x
O=C(/C=C/c1ccccc1)N1CC2ON=C(c3c(F)cccc3Cl)C2C1 (configuration not stated),x,x,x,-8,x
Clc1ccc2c(N3CCOCC3)ccnc2c1,u,-21%,-2%,-37,-5%
Cc1cccc(N2CCN(C(=O)c3ccc4c(Cl)c5c(nc4c3)CCCC5)CC2)c1C,x,-18%,-13%,-29,-26%
CC(=O)Nc1cccc(-c2csc(Nc3ccccn3)n2)c1,11µM*,-22%,x,-14,-14%
CN1CCc2cc3c(c4c2[C@H]1[C@H](O)c1ccccc1-4)OCO3,-3%[8.37 µM],22%,-16%,-71*,u
COC(=O)c1cc2occc2n1CC(=O)Nc1ccc(N(C)C)cc1,x,-6%,15%,14,-12%
Cc1cc(C(=O)CSc2nnc(Nc3ccccc3)s2)c(C)n1CC1CCCO1 (configuration not stated),u,-14%,-27%,29,-12%
Cc1ccccc1N(C)C(=O)c1noc2c1COc1ccccc1-2,x,-6%,4%,u,-12%
CCOC(=O)c1ccc(N2C(=O)c3n[nH]c(-c4ccco4)c3C2c2ccc(C(=O)OC)cc2)cc1 (configuration not stated),x,-22%,u,-80*,-14%
O=C(CCN1C(=O)COc2ccccc21)N1CCN(c2ccccn2)CC1,-5%,-8%,x,-73*,-19%
Cc1ncc(CO)c(/C=N/NC(=O)c2ccc(O)cc2)c1O,-15%,-2%,-29%,3,-17%
COC(=O)c1ccc(NC(=O)CSc2ccc(-c3sc(-c4ccccc4)nc3C)nn2)cc1,x,-3%[7.34 µM],5%,u,-6%[7.34 µM]
COc1ccc(-c2[nH]c(-c3ccc(Cl)cc3)nc2SCC(=O)Nc2nccs2)cc1,u,-22%,-29%,-79*,1%
COC(=O)c1ccc(OCCOc2ccccc2)cc1,2%,-28%,19%,24,x
CCOc1ccc(CCNC(=O)c2cc(Nc3ccc(C)cc3C)nc3ccccc23)cc1OCC,x,-9%,-11%,-4,-16%
O=C(Cc1cccc2ccccc12)NCC(=O)N1CCN(CC(=O)Nc2ccc(F)cc2)CC1,x,-20%,u,45,-5%
CC12CCC(O)CC1CCC1C2CCC2(C)C(C3=CC(=O)OC3)C(O)CC12O (configuration not stated),u,1.8µM*,u,-97*,1.3µM*
CC1=CC(C)(C(Cl)(Cl)Cl)C(C)=CC1=NO (configuration not stated),x,-25%,-27%,-69*,-9%
CCCC(=O)N1CCN(c2ccc(NC(=O)c3ccc(Br)o3)cc2)CC1,-5%,-23%,0%,-10,x
CC(C)c1ccc(-c2nc3ccccc3s2)cc1,1%,-10%,0%,-95*,i
Cc1ccc2c(c1)N(C(=O)CSc1nncn1C)C(C)(C)c1ssc(=S)c1-2,10µM*,u,0%,7,x
Cc1ccc2nc(COc3ccccc3NC(=O)c3ccc(F)cc3)cc(=O)n2c1,x,-15%,-10%,-3,-16%
CN(C)CC(c1ccccc1)c1ccccc1,14%,-7%,-7%,-29,i
